{
  "source": "PubChem BioAssay (Tox21)",
  "note": "Records with an inconclusive call do not appear. Where a call stands in place of a potency, no number is given. Activity calls are given as the source filed them. The call rests on the fitted dose curve.",
  "data": [
    {"assay": "cAMP Responsive Elements (CRE) small molecule agonists, cell-based qHTS assay (AID 1963590)", "conditions": "CRE-bla HEK293T, beta-lactamase FRET ratio, 3 h; series mostly up to 92.4 µM", "from_the_text": "U.S. Tox21 Program National Center for Advancing Translational Sciences [NCATS] Division of Preclinical Innovation [DPI] U.S. Environmental Protection Agency [EPA] National Institutes of Environmental Health Sciences [NIEHS] National Toxicology Program [NTP] U.S. Food and Drug Administration [FDA] Tox21 Assay Overview: CREB (cyclic-AMP Responsive Element Binding Protein) is a cellular transcription factor. It binds to certain DNA sequences called cAMP Responsive Elements (CRE) and regulates the transcription of the genes. […] This cell line can be used to find agonists/antagonists of the cyclic AMP signaling pathway. The activation of the report gene under culture conditions can be detected by fluorescence intensity. This cell line has been used to screen the Tox21 10K compound library to identify agonists that induce oxidative stress.\nTox21 Assay Protocol Summary: CRE-bla Hek 293T cells were suspended in assay medium (DMEM containing 10% dialyzed FBS, 0.1 mM NEAA, 1 mM sodium pyruvate and 25 mM HEPES) and dispensed at 2,000 cells/5 uL /well into 1536-well black wall/clear bottom plates using a Multidrop Combi (ThermoFisher Scientific, Waltham, MA) dispenser. After the assay plates were incubated at 37 C/5% CO2 for 18 hrs, 23 nL of compounds dissolved in DMSO, positive controls or DMSO only was transferred to the assay plate by a pintool workstation (Kalypsys, San Diego, CA). After the plates were incubated at 37 C/5% CO2 for 3 hrs, 1 uL of LiveBLAzer B/G FRET substrate (Invitrogen, Carlsbad, CA) was added to each well using Bioraptr Flying Reagent Dispenser (FRD, Aurora Discovery, San Diego, CA). The plates were incubated at room temperature for 2 h.", "values": [
      {"molecule": "N#CC(Br)Br", "Potency": "inactive"},
      {"molecule": "O=NN1CCCC1", "Potency": "inactive"},
      {"molecule": "O=[N+]([O-])c1cccc(O)c1", "Potency": "inactive"},
      {"molecule": "O=C1c2ccccc2C(=O)N1SC(Cl)(Cl)Cl", "Potency": "inactive"},
      {"molecule": "CCCCCCCCSC(=O)Oc1cc(Cl)nnc1-c1ccccc1", "Potency": "inactive"},
      {"molecule": "CCCCON=O", "Potency": "inactive"},
      {"molecule": "Clc1ccc(C(Cl)(Cl)Cl)c(Cl)c1", "Potency": "inactive"},
      {"molecule": "O=c1nc(O)n(Cl)c(=O)n1Cl", "Potency": "inactive"},
      {"molecule": "CCNc1nc(NC(C)C)nc(SC)n1", "Potency": "inactive"},
      {"molecule": "CC1=C2[C@H]3OC(=O)[C@@H](C)[C@@H]3CC[C@@]2(C)C=CC1=O", "Potency": "inactive"},
      {"molecule": "CC(Cl)C(=O)O", "note": "(stereo not given)", "Potency": "inactive"},
      {"molecule": "CC(=O)C(C)(C)C", "Potency": "inactive"},
      {"molecule": "Nc1ccc(Br)cc1", "Potency": "inactive"},
      {"molecule": "CCCCCCCCCCCCOS(=O)(=O)O", "Potency": "inactive"},
      {"molecule": "CCOP(=O)(O)OCC", "note": "(tested in a mixture with another compound)", "Potency": "inactive"},
      {"molecule": "CN1CC[C@]23c4c5ccc(O)c4O[C@H]2[C@@H](O)CC[C@H]3[C@H]1C5", "Potency": "inactive"},
      {"molecule": "CC(Cl)CCl", "note": "(stereo not given)", "Potency": "inactive"},
      {"molecule": "CCC(Cl)[N+](=O)[O-]", "note": "(stereo not given)", "Potency": "inactive"},
      {"molecule": "CN(C)C(=O)Nc1cccc(C(F)(F)F)c1", "Potency": "inactive"},
      {"molecule": "Cc1ccc([N+](=O)[O-])cc1", "Potency": "inactive"},
      {"molecule": "Nc1cnn(-c2ccccc2)c(=O)c1Cl", "Potency": "inactive"},
      {"molecule": "N#CCNCC#N", "Potency": "inactive"},
      {"molecule": "CNC(=O)Oc1c(C(C)(C)C)cc(C)cc1C(C)(C)C", "Potency": "inactive"},
      {"molecule": "C1CS1", "Potency": "inactive"},
      {"molecule": "COC(=O)c1ccc(CBr)cc1", "Potency": "inactive"},
      {"molecule": "C=CCN=C=S", "Potency": "inactive"},
      {"molecule": "C=CCc1ccc(OC)cc1", "Potency": "inactive"},
      {"molecule": "C#CC(C)(C)NC(=O)c1cc(Cl)cc(Cl)c1", "Potency": "inactive"},
      {"molecule": "CC1(C)C(C=C(Cl)Cl)C1C(=O)OC(C#N)c1cccc(Oc2ccccc2)c1", "note": "(stereo not given)", "Potency": "inactive"},
      {"molecule": "Cc1ccc(OP(=O)(Oc2ccc(C)cc2)Oc2ccc(C)cc2)cc1", "Potency": "inactive"},
      {"molecule": "Nc1cccc2ccccc12", "Potency": "inactive"},
      {"molecule": "CC(C)CON=O", "Potency": "inactive"},
      {"molecule": "Nc1ccc(Cl)cc1", "Potency": "inactive"},
      {"molecule": "C[C@H]1O[C@H](OC2[C@@H](O)[C@@H](O)C(O)[C@H](O)[C@H]2O)[C@@H](N)C[C@@H]1N=C(N)C(=O)O", "note": "(stereo not given in full)", "Potency": "inactive"},
      {"molecule": "CN1CSC(=S)N(C)C1", "Potency": "inactive"},
      {"molecule": "O=C(O)CCCc1ccc(N(CCCl)CCCl)cc1", "Potency": "inactive"},
      {"molecule": "O=[N+]([O-])c1ccc(Oc2ccc(Cl)cc2Cl)cc1", "Potency": "inactive"},
      {"molecule": "Clc1ccc(Cl)cc1", "Potency": "inactive"},
      {"molecule": "CC(C)OS(C)(=O)=O", "Potency": "inactive"},
      {"molecule": "CC(C)=CCN1CC[C@@]2(C)c3cc(O)ccc3C[C@@H]1[C@@H]2C", "Potency": "inactive"}
    ]}
  ]
}
